KCNQ2 enhance: KCNQ2 (rat) channel potentiation | O88943 | CHO-K1 KCNQ2, FluxOR thallium flux fluorescence; hits give high values | B-score at 10 µM | 0.54% of 310,000 active | AID 2239;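 active means fluorescence ratio B-score at least 3 SD of library B-scores, with initial fluorescence B-score within 3 of them, cut at about 5.3 in these data; same plate scores as AID 2156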;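 further: B-score of peak minus minimum over baseline fluorescence ratio after K+ and Tl+ stimulus; positive B-score means potentiation of KCNQ2 with more thallium influx and brighter signal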
Target sequence (O88943 whole entry, looked up): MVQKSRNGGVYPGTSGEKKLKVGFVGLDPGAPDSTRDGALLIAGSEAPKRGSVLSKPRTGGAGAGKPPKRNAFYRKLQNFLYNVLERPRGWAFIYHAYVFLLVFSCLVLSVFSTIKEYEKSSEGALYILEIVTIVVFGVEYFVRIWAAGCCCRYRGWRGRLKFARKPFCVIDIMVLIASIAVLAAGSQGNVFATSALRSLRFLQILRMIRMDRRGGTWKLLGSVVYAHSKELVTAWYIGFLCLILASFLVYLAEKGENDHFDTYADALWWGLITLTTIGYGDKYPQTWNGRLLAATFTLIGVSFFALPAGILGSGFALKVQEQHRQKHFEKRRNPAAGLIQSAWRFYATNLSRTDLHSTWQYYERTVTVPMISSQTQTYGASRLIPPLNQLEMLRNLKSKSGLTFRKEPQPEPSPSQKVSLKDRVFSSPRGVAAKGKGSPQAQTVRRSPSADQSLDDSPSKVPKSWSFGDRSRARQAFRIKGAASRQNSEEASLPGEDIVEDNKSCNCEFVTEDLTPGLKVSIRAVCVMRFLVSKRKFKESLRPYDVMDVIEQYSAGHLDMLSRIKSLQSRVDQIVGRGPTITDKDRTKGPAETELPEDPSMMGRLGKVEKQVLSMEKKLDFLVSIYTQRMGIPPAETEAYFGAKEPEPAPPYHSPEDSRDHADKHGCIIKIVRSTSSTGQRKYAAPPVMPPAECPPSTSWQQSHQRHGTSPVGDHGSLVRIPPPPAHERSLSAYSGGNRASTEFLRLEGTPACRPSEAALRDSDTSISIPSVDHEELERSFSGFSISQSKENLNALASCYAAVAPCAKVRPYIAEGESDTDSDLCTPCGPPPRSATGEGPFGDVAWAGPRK
KCNQ2 inh: blocks the rat KCNQ2 potassium channel; O88943; CHO-K1 KCNQ2, FluxOR thallium flux, 20 min; hits give low values; B-score at 10 µM; 1.1% of 310,000 active;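 active means fluorescence ratio B-score at most minus 3 library SDs, with starting brightness B-score within 2 library SDs, cut at about -5.5 in these data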
* marks the source's active call; other numbers are inactive results; i = inactive; . = not tested or not shown. Most compounds without a hit are left out; they make up all but 1.6% or so of the library.

SMILES	KCNQ2 enhance	KCNQ2 inh
O=[N+]([O-])c1cc(Cl)ccc1N1CCCCC1	0.75	i
CC(C)N(CCCNC(=O)Cn1c(=O)c2cccn2c2ccccc21)Cc1ccccc1	0.11	i
O=c1c(Cl)c(Cl)cnn1Cc1nnc(-c2ccc(Cl)cc2)o1	1.28	i
O=S(=O)(Nc1ccccc1O)c1ccc(Cl)nc1	1.43	i
Cc1nnsc1S(=O)c1ccccc1Cl (centres undefined)	.	i
O=C(CN1C(=O)CC(c2ccccc2)=Nc2ccccc21)NCc1ccccc1	-5.57	-5.57*
COc1ccc(/C=C/S(=O)(=O)NCc2ccccc2)cc1OC	1.84	i
O=[N+]([O-])c1ccc2nc(SCc3ccccc3Cl)sc2c1	-9.92	-9.92*
CCn1c(/C=C/c2ccccc2)nc2ccccc21	.	i
COc1ccc(/C=C2\SC(=S)N(N3CCOCC3)C2=O)c(OC)c1	.	i
CC(C)(C)NC(=O)CSc1nnc(-c2ccccn2)n1Cc1ccccc1	8.14*	i
O=C(Nc1nnc(CCN2CCOCC2)s1)C1CCCCC1	.	i
COc1ccccc1C(=O)NC(CCSC)C(=O)NNC(=O)c1ccncc1 (centres undefined)	0.06	i
CCN(c1ccccc1)S(=O)(=O)c1cc(C(=O)Nc2cccc(Cl)c2)ccc1F	-8.11	-8.11*
COc1ccc2nc(NC(=S)N(C)C)sc2c1	.	i
CN(Cc1ccccc1)C(=O)c1cc2ccccc2o1	.	i
O=C(CC1CCCCC1)Nc1ccccc1-c1ccccc1	6.55*	i
CCN(CC)S(=O)(=O)c1cc(NC(=O)CN2C(=O)NC3(CCCc4ccccc43)C2=O)ccc1C (centres undefined)	-5.76	-5.76*
Cc1cccc(C(CC(=O)NCc2ccco2)c2ccccc2)c1O (centres undefined)	0.02	i
Cc1ccccc1/C=N/N1CCN(c2ccccc2)CC1	.	i
COc1ccc(-c2nn(-c3ccccc3)cc2C(=O)NCC(c2cccs2)N2CCOCC2)cc1 (centres undefined)	.	i
CSc1ccc(-c2sc(Nc3cccc4ccccc34)n[n+]2-c2ccccc2)cc1	-5.58	-5.58*
CCCCC(O)(CCCC)C(=O)NN(C(=O)OC)c1ccccc1	.	i
C=CC[C@H]1CC(C)=C[C@H](CC=C)N1C(=O)c1cc(COc2ccccc2SC)on1	-5.57	-5.57*
CCOCCCNC(=O)c1cc2c(s1)-c1ccccc1SC2	0.75	i
SMILES	KCNQ2 enhance	KCNQ2 inh
COc1ccc(OC)c(-c2cnc(OC(C)(C)C)nc2OC(C)(C)C)c1	-5.74	-5.74*
CCNC(=O)COc1ccc(/C=N/NC(=O)c2cccnc2)cc1OC	0.09	i
CCN1C(=O)C(CC(=O)Nc2ccc(OC)cc2)N(CCc2ccc(F)cc2)C1=S (centres undefined)	-7.53	-7.53*
NC(=S)NN=C(Cc1ccccc1)Cc1ccccc1	-5.63	-5.63*
COc1cc(OC)c(OC)cc1CNC(=O)CCN1C(=O)c2cccc([N+](=O)[O-])c2C1=O	.	i
Cc1ccc(CNC(=S)NC2CCC(C(C)(C)C)CC2)cc1 (centres undefined)	-6.86	-6.86*
COc1ccc(CNC(=O)CCC(=O)Nc2ccc(Cl)cc2)cc1	.	i
COc1ccc(CNC(=O)CSc2ccc(Br)cc2)cc1OC	.	i
CCCCNS(=O)(=O)c1ccc(NC(=O)c2c(-c3ccccc3Cl)noc2C)cc1	.	i
O=C(Nc1ccccc1N1CCCC1)c1cc(Cl)ccc1Cl	-5.74	-5.74*
C/C(CCC(C)C)=N\Nc1cc(C)c2ccccc2n1	-8.32	-8.32*
CCc1ccc(-c2nc(NC(=S)NC(=O)c3cccs3)sc2C)cc1	1.69	i
Cc1[nH]n2c(=O)cc(-c3ccc([N+](=O)[O-])cc3)nc2c1-c1ccccc1	.	i
Clc1ccc(-c2nc(NCCCN3CCOCC3)c3ccccc3n2)cc1	-7.92	-7.92*
COc1c(C(=O)Nc2nnc(C3CC3)s2)csc1Cl	2.21	i
CCCCN(C(=O)/C=C/c1ccccc1)C1CCS(=O)(=O)C1 (centres undefined)	0.07	i
COc1cccc(C(=O)NCC(c2ccco2)N2CCc3ccccc3C2)c1 (centres undefined)	.	i
Nc1c2c(nc3ccccc13)N(C1CCCCC1)CC2	0.77	i
COc1ccc2nc(N3C(=O)/C(=C/c4ccccc4)NC3=S)sc2c1	22.7*	i
COc1ccc(-c2noc3c2-c2nc(-c4c(F)cccc4F)sc2CC3)cc1	.	i
Cn1cnc([N+](=O)[O-])c1NC(C)(C)C	0.13	i
CC1=C(C(=O)Nc2ccccn2)C(c2cccnc2)n2nnnc2N1 (centres undefined)	.	i
COc1ccc(C2(C(=O)NCCc3ccccc3)CCCC2)cc1	.	i
Cc1ccc(O)c(C(=O)c2cnc3c(c2)CN(C)C(=O)N3)c1	0.53	i
COC(=O)c1cccc(C#CC(NP(=O)(c2ccccc2)c2ccccc2)c2ccccc2)c1 (centres undefined)	-6.33	-6.33*
SMILES	KCNQ2 enhance	KCNQ2 inh
Cc1ccccc1C(=O)Nc1ccccc1N1CCCCC1	.	i
COc1ccc(C(=O)C2CCCN(Cc3ccc4nonc4c3)C2)c(OC)c1 (centres undefined)	.	i
Cc1ccc(C)c(C(=O)Nc2ccncc2)c1	.	i
Cc1cc(C)nc(N/N=C/c2ccccc2Cl)n1	0.47	i
O=C(CSc1nnc(-c2cccnc2)n1Cc1ccco1)c1ccc2ccccc2c1	.	i
COc1cccc(CNC(=O)CCC2CCCN(C(=O)c3cc4ccccc4o3)C2)c1 (centres undefined)	-6.42	-6.42*
CSCCC(NC(=O)c1ccccc1Br)C(=O)NCC1CCCCC1 (centres undefined)	.	i
O=C(N1CCN(Cc2ccccc2)CC1)C12CC3CC(CC(C3)C1)C2	-5.61	-5.61*
CC1CCc2sc(C(=O)NN=C3CCC(c4ccccc4)CC3)cc2C1 (centres undefined)	0.75	i
O=C(NCC(c1ccco1)N1CCOCC1)c1cccc(Cl)c1 (centres undefined)	1.08	i
O=C(NCC(=O)N(c1ccccc1)C(C(=O)NC1CCCCC1)c1cccnc1)c1ccco1 (centres undefined)	.	i
O=C1NC2=C(C(=O)CCC2)C(c2cccc([N+](=O)[O-])c2)N1 (centres undefined)	0.03	i
Cc1ccc(S(=O)(=O)N2CCN(C(=O)N(C)C)CC2)cc1	0.44	i
CCOC(=O)N1CCN(C(=O)CSC2=NS(=O)(=O)c3ccccc3N2)CC1	1.18	i
COc1ccc(-c2nc3cc(C)ccn3c2NCc2ccc3c(c2)OCO3)cc1	.	i
Cc1ccc(C(=O)c2ccccc2C(=O)Nc2ccccc2)cc1	1.66	i
COc1ccc(C)cc1Nc1n[n+](-c2ccccc2)c(-c2c(Cl)cccc2Cl)s1	-6.47	-6.47*
COc1ccccc1C(=O)NCC(c1ccco1)N1CCc2ccccc21 (centres undefined)	-6.3	-6.3*
CCOCCCNC(=O)CCN1C(=O)c2ccccc2Sc2ncccc21	1.9	i
Cc1nn(C(C)C(=O)O)c(=O)c2c1sc1ccccc12 (centres undefined)	.	i
O=C(NCc1cccs1)C12CC3CC(CC(C3)C1)C2	0.94	i
O=C1c2cccc3cccc(c23)C(=O)N1CCN1CCN(CC(O)COCc2ccc(Cl)cc2)CC1 (centres undefined)	-5.73	-5.73*
